These results are taken from ChEMBL document CHEMBL3988442, “University of Dundee, Small-Polar-MMV Screening Library” (2021).

For some of these results: Measured potencies and affinities stand elsewhere.

What all share (set-up): scale not given: direction of the effect not stated beside the values
For experiment [1], the target named is Protein translocase subunit SecA (Escherichia coli (strain K12)) (UniProt P10408). Put plainly: Assay to Identify E. coli SecA ATPase Inhibitors. The experiment is classed as functional. To be noted: 30 µM.
Protein translocase subunit SecA (Escherichia coli (strain K12)), sequence (P10408 whole entry): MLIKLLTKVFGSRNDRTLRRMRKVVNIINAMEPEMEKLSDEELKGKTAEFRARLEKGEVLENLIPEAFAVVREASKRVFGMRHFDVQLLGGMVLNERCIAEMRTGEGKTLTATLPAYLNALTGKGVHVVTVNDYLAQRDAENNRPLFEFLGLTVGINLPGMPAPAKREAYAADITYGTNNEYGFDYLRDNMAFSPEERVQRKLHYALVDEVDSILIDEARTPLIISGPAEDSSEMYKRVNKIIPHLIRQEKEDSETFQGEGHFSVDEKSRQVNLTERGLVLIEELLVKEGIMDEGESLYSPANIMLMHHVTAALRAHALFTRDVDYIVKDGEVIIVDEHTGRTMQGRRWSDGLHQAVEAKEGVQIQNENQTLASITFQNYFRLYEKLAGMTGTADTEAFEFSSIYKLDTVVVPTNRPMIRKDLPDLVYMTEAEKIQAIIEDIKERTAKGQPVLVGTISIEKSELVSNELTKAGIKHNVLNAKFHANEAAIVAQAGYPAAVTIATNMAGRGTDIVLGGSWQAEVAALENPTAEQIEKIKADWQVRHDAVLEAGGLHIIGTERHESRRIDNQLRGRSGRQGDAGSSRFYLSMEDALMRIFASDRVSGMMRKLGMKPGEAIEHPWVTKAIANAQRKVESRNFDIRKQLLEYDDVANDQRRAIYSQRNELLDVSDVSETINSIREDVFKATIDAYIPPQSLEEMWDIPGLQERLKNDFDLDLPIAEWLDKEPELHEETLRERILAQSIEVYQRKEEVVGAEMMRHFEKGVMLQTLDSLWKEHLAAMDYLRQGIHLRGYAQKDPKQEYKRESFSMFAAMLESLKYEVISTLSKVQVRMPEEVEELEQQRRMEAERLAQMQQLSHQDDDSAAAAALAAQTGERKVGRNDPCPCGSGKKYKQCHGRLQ
Experiment [2] has as its target T1, Ubiquitin-activating enzyme e1, putative (Leishmania donovani (strain BPK282A1)) (UniProt E9BSI1).
T1 sequence (whole entry): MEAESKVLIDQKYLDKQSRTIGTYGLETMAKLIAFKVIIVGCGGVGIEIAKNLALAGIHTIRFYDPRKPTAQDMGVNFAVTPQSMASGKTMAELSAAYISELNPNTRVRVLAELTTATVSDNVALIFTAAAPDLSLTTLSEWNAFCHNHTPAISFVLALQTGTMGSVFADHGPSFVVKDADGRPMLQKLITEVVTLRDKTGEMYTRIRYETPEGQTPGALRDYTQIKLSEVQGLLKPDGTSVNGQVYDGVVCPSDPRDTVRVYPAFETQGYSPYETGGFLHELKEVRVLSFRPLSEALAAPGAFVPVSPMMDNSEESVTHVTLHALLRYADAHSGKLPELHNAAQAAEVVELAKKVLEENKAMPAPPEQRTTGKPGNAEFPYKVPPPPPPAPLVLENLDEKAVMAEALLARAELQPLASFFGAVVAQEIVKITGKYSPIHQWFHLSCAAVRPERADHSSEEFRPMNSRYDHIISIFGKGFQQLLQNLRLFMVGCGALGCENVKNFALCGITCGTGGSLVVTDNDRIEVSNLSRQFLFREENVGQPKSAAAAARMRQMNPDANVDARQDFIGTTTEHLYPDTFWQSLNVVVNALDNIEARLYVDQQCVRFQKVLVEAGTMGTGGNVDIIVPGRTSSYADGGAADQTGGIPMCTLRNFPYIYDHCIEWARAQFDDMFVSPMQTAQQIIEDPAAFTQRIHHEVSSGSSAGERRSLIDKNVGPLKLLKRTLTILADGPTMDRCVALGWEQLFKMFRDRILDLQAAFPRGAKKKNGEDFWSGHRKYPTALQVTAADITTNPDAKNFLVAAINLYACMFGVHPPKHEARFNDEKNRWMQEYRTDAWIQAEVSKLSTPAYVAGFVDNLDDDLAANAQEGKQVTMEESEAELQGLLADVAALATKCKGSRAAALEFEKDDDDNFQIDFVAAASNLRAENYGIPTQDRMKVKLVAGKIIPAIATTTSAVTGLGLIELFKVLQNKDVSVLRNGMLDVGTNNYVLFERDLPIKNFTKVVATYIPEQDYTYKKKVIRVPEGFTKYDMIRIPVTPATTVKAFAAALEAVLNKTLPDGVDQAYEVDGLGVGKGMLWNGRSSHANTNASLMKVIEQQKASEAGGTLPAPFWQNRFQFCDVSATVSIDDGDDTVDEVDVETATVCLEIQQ
Put plainly: Leishmania donovani Ubiquitin Activating Enzyme (LdE1). To be noted: 30 µM. The format is functional.

Experiment [3] addresses AMP-activated protein kinase, AMPK (Homo sapiens) (UniProt P54646+O43741+P54619+Q9UGJ0+Q9Y478+Q13131+Q9UGI9). Put plainly: AMP-dependent Kinase enzyme assay. An in vitro enzyme assay that detects ADP turnover that is directly proportional to AMPK activity. This uses naive AMPK that is activated during the assay with MK-8722. The conditions noted are these: 30 µM. The experiment is classed as functional.

The target in experiment [4] is Sialic acid-binding Ig-like lectin 9 (Homo sapiens) (UniProt Q9Y336). Put plainly: Hs-Siglec9 ALPHAscreen SOP 20170721. To be noted: 10 µM. Background: Alpha assays give light when donor and acceptor beads are brought close together.
Sialic acid-binding Ig-like lectin 9 (Homo sapiens), sequence (Q9Y336 whole entry): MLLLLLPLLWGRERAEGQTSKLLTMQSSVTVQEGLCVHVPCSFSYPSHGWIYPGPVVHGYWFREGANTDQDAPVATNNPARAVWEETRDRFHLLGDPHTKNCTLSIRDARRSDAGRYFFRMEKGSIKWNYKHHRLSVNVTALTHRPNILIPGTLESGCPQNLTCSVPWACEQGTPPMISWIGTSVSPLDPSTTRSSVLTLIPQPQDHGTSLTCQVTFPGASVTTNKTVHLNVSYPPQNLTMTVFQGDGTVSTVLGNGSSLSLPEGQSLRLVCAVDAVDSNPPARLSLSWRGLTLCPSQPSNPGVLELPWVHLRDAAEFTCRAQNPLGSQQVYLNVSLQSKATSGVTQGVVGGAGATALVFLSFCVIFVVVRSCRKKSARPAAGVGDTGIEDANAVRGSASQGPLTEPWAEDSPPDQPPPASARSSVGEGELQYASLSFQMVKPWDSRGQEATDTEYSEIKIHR
In the next experiment the test system is Trypanosoma cruzi. The experiment in a line: Trypanosoma cruzi phosphomannomutase and mannose-1-phosphate guanylyltransferase assay. The conditions noted are these: 10 µM. The format is functional.
The target of experiment [5] is T2, Arginase-2, mitochondrial (Homo sapiens) (UniProt P78540).
T2 sequence (whole entry): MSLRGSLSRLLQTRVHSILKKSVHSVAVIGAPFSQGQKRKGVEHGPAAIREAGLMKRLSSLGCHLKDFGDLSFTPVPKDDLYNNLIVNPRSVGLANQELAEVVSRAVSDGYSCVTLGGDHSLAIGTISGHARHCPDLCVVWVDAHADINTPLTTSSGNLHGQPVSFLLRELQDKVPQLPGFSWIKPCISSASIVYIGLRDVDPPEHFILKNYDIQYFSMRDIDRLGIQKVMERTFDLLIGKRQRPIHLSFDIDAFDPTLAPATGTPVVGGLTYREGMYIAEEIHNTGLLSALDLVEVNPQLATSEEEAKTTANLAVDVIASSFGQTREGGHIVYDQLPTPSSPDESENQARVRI
The experiment in a line: in vitro enzyme assay to detect the production of urea directly proportional to the activity of Arginase II. Note: in the data most compounds retested in dose-response had high values. The format is functional. To be noted: 33.3 µM.

Experiment [6] addresses T3, Proteasome subunit beta (Trypanosoma cruzi) (UniProt O96673).
T3 sequence (whole entry): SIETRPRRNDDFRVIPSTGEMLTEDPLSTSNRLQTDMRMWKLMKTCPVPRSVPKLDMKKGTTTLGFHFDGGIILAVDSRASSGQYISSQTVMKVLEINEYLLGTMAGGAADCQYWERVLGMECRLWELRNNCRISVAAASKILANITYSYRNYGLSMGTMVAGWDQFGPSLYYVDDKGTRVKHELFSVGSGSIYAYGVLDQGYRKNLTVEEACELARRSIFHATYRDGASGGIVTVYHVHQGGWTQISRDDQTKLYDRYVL
The experiment in a line: Trypanosoma cruzi proteasome chymotrypsin-like activity (TcProtChymo) assay. Note: in the data most compounds retested in dose-response had high values. The format is functional. The conditions noted are these: 9.37 µM.

A further experiment is filed under the species Homo sapiens. The experiment in a line: To identify inhibition of the IFN signalling (Jak-Stat) pathway via expression of an eGFP reporter gene under the control of an IFN-stimulated response element (ISRE) containing MxA promoter. The experiment is classed as functional. To be noted: 30 µM. A general note: Reporter assays use an easily measured gene product as a stand-in for the process of interest.

The target in experiment [7] is T4, Tyrosyl-tRNA synthetase, putative (Trypanosoma cruzi (strain CL Brener)) (UniProt Q4DSP6).
T4 sequence (whole entry): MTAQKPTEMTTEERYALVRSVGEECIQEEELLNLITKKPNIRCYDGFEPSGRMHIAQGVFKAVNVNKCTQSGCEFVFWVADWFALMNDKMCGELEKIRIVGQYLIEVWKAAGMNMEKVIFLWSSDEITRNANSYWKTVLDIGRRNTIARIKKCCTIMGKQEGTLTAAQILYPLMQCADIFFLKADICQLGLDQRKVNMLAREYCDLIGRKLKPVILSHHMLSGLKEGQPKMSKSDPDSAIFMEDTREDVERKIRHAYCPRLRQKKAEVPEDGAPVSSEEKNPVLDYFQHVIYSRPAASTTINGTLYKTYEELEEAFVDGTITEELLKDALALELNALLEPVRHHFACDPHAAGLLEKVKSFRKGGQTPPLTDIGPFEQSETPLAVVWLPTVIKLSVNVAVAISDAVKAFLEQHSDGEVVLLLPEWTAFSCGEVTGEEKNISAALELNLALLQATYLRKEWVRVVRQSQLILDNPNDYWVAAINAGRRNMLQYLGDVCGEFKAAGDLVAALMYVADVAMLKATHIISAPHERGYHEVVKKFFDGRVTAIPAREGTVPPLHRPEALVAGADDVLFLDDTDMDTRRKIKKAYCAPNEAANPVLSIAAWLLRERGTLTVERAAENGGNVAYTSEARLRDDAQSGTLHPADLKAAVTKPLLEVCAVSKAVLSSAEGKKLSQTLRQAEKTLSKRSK
Put plainly: Trypanosoma cruzi tyrosyl tRNA synthetase (TcYRS) _High Tyrosine SOP. Note: in the data most compounds retested in dose-response had high values. The experiment is classed as functional. The conditions noted are these: 30 µM.

The target of experiment [8] is T4, Tyrosyl-tRNA synthetase, putative (Trypanosoma cruzi (strain CL Brener)). Put plainly: Trypanosoma cruzi tyrosyl tRNA synthetase (TcYRS) SOP. The format is functional. The conditions noted are these: 30 µM.
Experiment [9] has as its target Chromo domain-containing protein 1 (Saccharomyces cerevisiae (strain ATCC 204508 / S288c) (Baker's yeast)) (UniProt P32657). The experiment in a line: ScCHD-1 Enzyme Inhibition Assay. Note: in the data most compounds retested in dose-response had high values. The experiment is classed as functional. The conditions noted are these: 30 µM.

Chromo domain-containing protein 1 (Saccharomyces cerevisiae (strain ATCC 204508 / S288c) (Baker's yeast)), sequence (P32657 whole entry, the tested form may be a part): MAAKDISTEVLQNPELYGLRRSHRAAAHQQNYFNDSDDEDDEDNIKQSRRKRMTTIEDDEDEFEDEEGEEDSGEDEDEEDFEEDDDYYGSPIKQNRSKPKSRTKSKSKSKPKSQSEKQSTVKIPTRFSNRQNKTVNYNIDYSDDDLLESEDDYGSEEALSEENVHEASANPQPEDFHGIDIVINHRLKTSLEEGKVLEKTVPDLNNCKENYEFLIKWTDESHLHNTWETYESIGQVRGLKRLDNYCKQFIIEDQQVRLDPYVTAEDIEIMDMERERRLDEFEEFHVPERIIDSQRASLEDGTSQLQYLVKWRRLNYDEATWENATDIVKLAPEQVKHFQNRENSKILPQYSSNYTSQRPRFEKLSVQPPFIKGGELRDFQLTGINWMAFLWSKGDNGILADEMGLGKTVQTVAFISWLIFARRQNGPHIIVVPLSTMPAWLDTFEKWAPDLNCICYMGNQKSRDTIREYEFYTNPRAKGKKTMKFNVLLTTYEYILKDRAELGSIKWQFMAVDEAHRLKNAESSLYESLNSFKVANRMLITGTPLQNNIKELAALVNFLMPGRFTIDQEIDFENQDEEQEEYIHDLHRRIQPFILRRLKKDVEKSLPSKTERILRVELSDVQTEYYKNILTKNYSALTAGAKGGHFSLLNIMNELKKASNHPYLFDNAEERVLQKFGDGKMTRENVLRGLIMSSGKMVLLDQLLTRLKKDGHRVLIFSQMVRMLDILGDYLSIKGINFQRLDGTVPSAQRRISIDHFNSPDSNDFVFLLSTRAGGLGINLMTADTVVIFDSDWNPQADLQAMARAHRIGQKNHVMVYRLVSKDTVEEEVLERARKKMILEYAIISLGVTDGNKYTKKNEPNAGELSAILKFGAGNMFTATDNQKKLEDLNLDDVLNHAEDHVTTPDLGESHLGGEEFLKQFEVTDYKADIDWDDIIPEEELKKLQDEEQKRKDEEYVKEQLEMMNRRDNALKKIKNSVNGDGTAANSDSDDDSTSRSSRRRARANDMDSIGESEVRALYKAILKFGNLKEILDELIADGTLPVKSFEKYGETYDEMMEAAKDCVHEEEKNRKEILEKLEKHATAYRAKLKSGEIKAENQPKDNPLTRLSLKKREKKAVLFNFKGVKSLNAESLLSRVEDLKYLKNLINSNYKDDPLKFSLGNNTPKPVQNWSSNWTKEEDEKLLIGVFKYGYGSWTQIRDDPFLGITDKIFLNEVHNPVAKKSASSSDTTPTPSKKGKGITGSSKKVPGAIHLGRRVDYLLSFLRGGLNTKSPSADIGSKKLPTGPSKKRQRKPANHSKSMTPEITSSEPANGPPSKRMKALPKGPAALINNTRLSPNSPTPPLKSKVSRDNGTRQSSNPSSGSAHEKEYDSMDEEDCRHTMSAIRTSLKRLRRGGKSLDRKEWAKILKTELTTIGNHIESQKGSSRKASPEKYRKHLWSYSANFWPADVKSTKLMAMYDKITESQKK

Regarding `Cc1cccc(NS(=O)(=O)c2cc(C(=O)O)oc2C)c1Cl`, the Percent Effect in experiment [1] is -6.42%; in experiment [2], 0%; in experiment [3], 0.702%; in experiment [4] it was 9.91%; in the experiment with Trypanosoma cruzi, 6.18%; in experiment [5], -4.27%. The Percent Effect in experiment [6] was 0.338%; in the experiment filed under Homo sapiens, 3.85%; in experiment [7], 1.94%; in [8] it was 9.76%; in experiment [9] it was -7.97%.
Consider `Cc1cccc(C2(C(=O)NCCCn3cccn3)CC2)c1`, for which the Percent Effect is -2.92% in [1]; 19.2% in [2]; -1.18% in experiment [3]; 14.6% in experiment [4]; 2.94% with Trypanosoma cruzi; 17.3% in [5]. Also, the Percent Effect in experiment [6] was 10.5%; in the experiment filed under Homo sapiens, 8.26%; in [7], 3.23%; in experiment [8], 15%; in experiment [9], -6.34%.
In the case of `O=C(NCCN1CCCCC1)c1nc(-c2ccc3cc[nH]c3c2)no1`, the Percent Effect in experiment [1] is -1.02%; in [2], 25.3%; in experiment [3] it was -7.25%; in [4], 3.61%; in the experiment on Trypanosoma cruzi it was 4.71%; in experiment [5], -4.75%. For the same compound, the Percent Effect in [6] is 20.5%; in the experiment listed under Homo sapiens, -13.4%; in experiment [7] it was 4.23%; in experiment [8], 12.8%; in [9], -6.27%.
`CCN(Cc1ccc2c(c1)OCCO2)C(=O)NCc1nc(C)cs1`: the Percent Effect is 0.275% in experiment [1]; 10.4% in experiment [2]; -0.784% in [3]; -5.04% in experiment [4]; -0.294% in the experiment on Trypanosoma cruzi; 4.84% in experiment [5]. The Percent Effect was 14.6% in experiment [6]; 11.4% in the experiment filed under Homo sapiens; 4.76% in [7]; 11.8% in experiment [8]; -19.3% in experiment [9].
As for `N#Cc1cccnc1N1CCC2(CCCN(C3CCOCC3)C2=O)C1` (stereo unspecified), the Percent Effect was -3.31% in [1]; 5.48% in experiment [2]; 0.329% in experiment [3]; 1.41% in experiment [4]; 2.58% in the experiment with Trypanosoma cruzi; -3.99% in [5]. Also, the Percent Effect is 8.82% in experiment [6]; 7.98% in the experiment filed under Homo sapiens; 1.04% in experiment [7]; 1.24% in experiment [8]; -4.64% in [9].
Regarding `CC(C)N1CCC(Cc2cncc(-c3ccccc3C(=O)O)n2)CC1`, the Percent Effect was -3.85% in [1]; 8% in experiment [2]; 9.75% in experiment [3]; 5.58% in [4]; -4.13% in the experiment on Trypanosoma cruzi; 0.699% in experiment [5]. The Percent Effect is 4.32% in experiment [6]; 13.7% in the experiment listed under Homo sapiens; 5.32% in experiment [7]; 8.97% in [8]; -3.75% in experiment [9].
With `O=C(NCc1ccccc1CN1CCC(O)CC1)Nc1cccnc1`, the Percent Effect in experiment [1] is -1.42%; in experiment [2], -5.41%; in [3], -1.33%; in experiment [4], 2.18%; with Trypanosoma cruzi it was 0.193%; in experiment [5] it was 2.38%. Further, the Percent Effect in [6] is 8.79%; in the experiment filed under Homo sapiens it was -8.19%; in experiment [7] it was 1.59%; in experiment [8], -2.44%; in [9] it was -1.85%.
Turning to `Cn1nc(C2CN(C(=O)c3cscn3)C2)c2nccnc21`, the Percent Effect was -0.655% in [1]; 17.6% in experiment [2]; -2.02% in experiment [3]; -2.09% in experiment [4]; 1.38% in the experiment with Trypanosoma cruzi; 2.55% in experiment [5]. For the same compound, the Percent Effect in [6] was 17.2%; in the experiment filed under Homo sapiens, 8.4%; in [7], 6.45%; in experiment [8], 11.7%; in experiment [9], -18.2%.
For `Cc1cc(-c2cnc(N3CCN(C)CC3)nc2-c2ccc(C)s2)on1`, the Percent Effect in experiment [1] is -2.21%; in [2], -1.35%; in experiment [3], 10.6%; in experiment [4], 0.731%; with Trypanosoma cruzi, -4.15%; in experiment [5] it was 2.09%. In addition, the Percent Effect was 2.81% in experiment [6]; -1.59% in the experiment listed under Homo sapiens; 1.07% in experiment [7]; 6.49% in experiment [8]; -16.5% in experiment [9].
As to `O=C(CCOc1cccc(F)c1)N1CCCC(n2cncn2)C1` (stereo unspecified), the Percent Effect in experiment [1] was -2.79%; in [2], 1.27%; in experiment [3] it was 7.42%; in experiment [4] it was 3.23%; in the experiment with Trypanosoma cruzi, -1.95%; in experiment [5] it was 4.95%. The Percent Effect in experiment [6] is 6%; in the experiment filed under Homo sapiens, 2.52%; in [7] it was 2.08%; in [8], 7.59%; in experiment [9], -10.2%.
As to `Cc1cc(C[C@@H]2COC[C@H]2NCc2ccccc2C(F)(F)F)on1`, the Percent Effect was -5.6% in experiment [1]; 4.05% in [2]; -0.353% in experiment [3]; 6.23% in experiment [4]; 1.58% in the experiment on Trypanosoma cruzi; 0.232% in experiment [5]. For the same compound, the Percent Effect in experiment [6] is 14%; in the experiment filed under Homo sapiens, 5.54%; in experiment [7], 3.23%; in experiment [8], 11.7%; in experiment [9] it was -18.2%.
